Measurements taken from PubChem BioAssay AID504424 (National Center for Advancing Translational Sciences (NCATS), 2011).
This is one part of the list. Calls of active or inactive are those of the source.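 Rule for the calls: active = compounds that showed inhibition of Dyrk1a and received a fitted potency; inactive = compounds that showed no inhibition.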

target: Dual specificity tyrosine-phosphorylation-regulated kinase 1A (Homo sapiens) (UniProt Q13627); assay: Kinase Inhibition Study on Inhibitors of Dyrk1a (Reaction Biology data); conditions: Reaction Biology kinase assay, 10 uM ATP
From the text: NIH Molecular Libraries Probe Production Centers Network [MLPCN] NIH Chemical Genomics Center [NCGC] MLPCN Grant: 1R03MH084827-01 Assay Submitter (PI): Tom Misteli NCGC Assay Overview: Alternative splicing of pre-mRNAs plays a major role in the regulation of eukaryotic gene expression. Alternative splicing is now thought to be one of the primary reasons for the complexity of higher organisms leading to an average of three protein isoforms per gene. Aberrant splicing can lead to a number of diseases and is known to play a role in rare genetic diseases such as progeria syndrome. Hutchinson-Gilford Progeria Syndrome (HGPS) is a pediatric premature aging disease caused by a spontaneous mutation in the lamin A/C (LMNA) gene due to a single point mutation in the lamin A gene effecting 1 in 4 million people. To identify both specific splicing modulators of the lamin A gene as well as general splicing modulators, a cell-based HTS assay was developed using a minigene reporter system (AIDs, 1459 & 1487). […] The Clk family is part of the CMGC group of protein kinases which includes Dyrks and are essential kinases found in all eukaryotes. […] This AID is to summarize the activity of these analogs in Dyrk1a.
All kinase reactions were performed using 10 uM ATP in the assay. 100% activity was taken from kinase reactions with DMSO alone (the vehicle used for compound stock solutions).

Potency, active:
CN(Cc1cncn1C)c1ncnc2ccc(-c3ccc4c(c3)OCO4)cc12 2450 nM
CC(Nc1ncnc2ccc(-c3ccc4c(c3)OCO4)cc12)c1ccco1 (centres undefined) 5600 nM
c1coc(CCNc2ncnc3ccc(-c4ccc5c(c4)OCO5)cc23)c1 74 nM
c1nc(N2CCOCC2)c2cc(-c3ccc4c(c3)OCO4)ccc2n1 723 nM
